Reference: the supplement of paper PMC3898565
Several values for one entry are separate records, joined by “and”; a condition that tells them apart may be missing. Identical values can stand only once. Counter-ions that a name gives are not always drawn. ± gives the uncertainty stated by the source.

These compounds were tested on U87 (assay: cell viability relative to vehicle control; higher = less growth inhibition (less active)). Conditions: 10 µM; 72 h.
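Also: viable cell number estimated from Alamar Blue fluorescence read at 560/90, part of a single-dose primary screen of an FDA-approved drug library.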

Q: With `C[C@H]1O[C@H](O[C@H]2[C@H](O)[C@@H](O)[C@@H](O[C@H]3[C@H](O)[C@@H](O)C(O)O[C@@H]3CO)O[C@@H]2CO)[C@H](O)[C@@H](O)[C@@H]1N[C@H]1C=C(CO)[C@@H](O)[C@H](O)[C@H]1O` (some centres undefined) as the compound, how does the cell viability read?
A: Its cell viability is 102.6 ± 0.92%.

Q: For `CN1CCN(CCCN2c3ccccc3Sc3ccc(Cl)cc32)CC1`, which cell viability is on record?
A: Its cell viability is 95.9 ± 7%.

Q: Which cell viability does the source give for `CCCCC1=NC2(CCCC2)C(=O)N1Cc1ccc(-c2ccccc2-c2nnn[nH]2)cc1` here?
A: The cell viability was 98 ± 3.2%.

Q: For `CC[C@]1(O)C[C@H]2CN(CCc3c([nH]c4ccccc34)[C@@](C(=O)OC)(c3cc4c(cc3OC)N(C=O)[C@H]3[C@@](O)(C(=O)OC)[C@H](OC(C)=O)[C@]5(CC)C=CCN6CC[C@]43[C@@H]65)C2)C1`, which cell viability is on record?
A: The cell viability was 25.9 ± 3.1%.

Q: For `Clc1ccccc1C(c1ccccc1)(c1ccccc1)n1ccnc1`, which cell viability is on record?
A: Its cell viability is 107.5 ± 0.99%.

Q: How did the cell viability turn out when `NC1CCN(c2nc3c(cc2F)c(=O)c(C(=O)O)cn3-c2ccc(F)cc2F)C1` (centres undefined) was run?
A: The cell viability was 98.01 ± 0.56%.

Q: `CC(=O)CCCCn1c(=O)c2c(ncn2C)n(C)c1=O` [Pentoxifylline] was tested. Which cell viability did it give?
A: The cell viability was 101.9 ± 0.75%.

Q: With `COc1nc(C)nc(Cl)c1NC1=NCCN1` as the compound, how does the cell viability read?
A: Its cell viability is 102 ± 1.7%.

Q: Which cell viability does the source give for `C[C@]12CCC(=O)C=C1CC[C@@H]1[C@@H]2C(=O)C[C@@]2(C)[C@H]1CC[C@]2(O)C(=O)CO` here?
A: Its cell viability is 102 ± 2.8%.

Q: With `CN1CCCCC1CCN1c2ccccc2Sc2ccc([S+](C)[O-])cc21` (centres undefined) [Mesoridazine] as the compound, how does the cell viability read?
A: The cell viability was 105 ± 2.8%.

Q: `CCN1CCCC1CNC(=O)c1cc(S(=O)(=O)CC)c(N)cc1OC` (centres undefined) [Amisulpride] was tested. Which cell viability did it give?
A: The cell viability was 101.2 ± 0.96%.

Q: How did the cell viability turn out when `O=C1[C@H](CC[C@H](O)c2ccc(F)cc2)[C@@H](c2ccc(O)cc2)N1c1ccc(F)cc1` was run?
A: The cell viability was 99.1 ± 2.4%.

Q: How did the cell viability turn out when `CN(C)CC/C=C1/c2ccccc2COc2ccc(CC(=O)O)cc21` was run?
A: Its cell viability is 95.88 ± 0.86%.

Q: For `CC(=O)O[C@]1(C(C)=O)CC[C@H]2[C@@H]3C=C(C)C4=CC(=O)CC[C@]4(C)[C@H]3CC[C@@]21C`, which cell viability is on record?
A: Its cell viability is 101 ± 1.2%.

Q: With `O=c1n(CCCN2CCN(c3cccc(Cl)c3)CC2)nc2ccccn12` as the compound, how does the cell viability read?
A: The cell viability was 101 ± 1.3%.

Q: Which cell viability does the source give for `COC(=O)Nc1nc2cc(C(=O)c3ccc(F)cc3)ccc2[nH]1` here?
A: The cell viability was 30 ± 7.6%.

Q: With `C[C@]12CCC(=O)C=C1CC[C@@H]1[C@@H]2CC[C@@]2(C)[C@H]1CC[C@]2(O)C(=O)CO` as the compound, how does the cell viability read?
A: Its cell viability is 103.8 ± 0.18%.

Q: How did the cell viability turn out when `COc1ccc(-c2oc3c(CC=C(C)C)c(O[C@@H]4O[C@H](CO)[C@@H](O)[C@H](O)[C@H]4O)cc(O)c3c(=O)c2O[C@@H]2O[C@@H](C)[C@H](O)[C@@H](O)[C@H]2O)cc1` was run?
A: The cell viability was 105 ± 1.9%.

Q: With `O=c1[nH]cnc2c1ncn2[C@H]1CC[C@@H](CO)O1` as the compound, how does the cell viability read?
A: Its cell viability is 105 ± 2.5%.

Q: With `CN1[C@@H](CC(=O)c2ccccc2)CCC[C@H]1C[C@H](O)c1ccccc1` as the compound, how does the cell viability read?
A: Its cell viability is 98.58 ± 0.82%.

Q: How did the cell viability turn out when `O=C1Nc2ccc(Cl)cc2[C@@](C#CC2CC2)(C(F)(F)F)O1` was run?
A: The cell viability was 107 ± 1.1%.

Q: How did the cell viability turn out when `CN(CCOc1ccc(CC2SC(=O)NC2=O)cc1)c1ccccn1` (centres undefined) was run?
A: The cell viability was 100% and 110%.

Q: `CN(C)CCC(c1ccc(Cl)cc1)c1ccccn1` (centres undefined) [Chlorpheniramine] was tested. Which cell viability did it give?
A: The cell viability was 109 ± 2.8%.

Q: For `COc1ccc2c3c1O[C@H]1C[C@@H](O)C=C[C@@]31CCN(C)C2` [Galanthamine], which cell viability is on record?
A: Its cell viability is 100 ± 0.85%.

Q: How did the cell viability turn out when `CNNCc1ccc(C(=O)NC(C)C)cc1` [Procarbazine] was run?
A: The cell viability was 104.4 ± 0.86%.

Q: `CC(C(=O)O)c1ccc(CC2CCCC2=O)cc1` (centres undefined) was tested. Which cell viability did it give?
A: The cell viability was 99.3 ± 2.7%.

Q: For `O=C(O[C@@H]1Cc2c(O)cc(O)cc2O[C@@H]1c1cc(O)c(O)c(O)c1)c1cc(O)c(O)c(O)c1` [Epigallocatechin gallate], which cell viability is on record?
A: The cell viability was 77.8 ± 4.2%.

Q: With `C[C@@H](c1ncncc1F)[C@](O)(Cn1cncn1)c1ccc(F)cc1F` as the compound, how does the cell viability read?
A: The cell viability was 106 ± 1.7%.

Q: How did the cell viability turn out when `Cn1c(NCCN(CCO)CCCc2ccc([N+](=O)[O-])cc2)cc(=O)n(C)c1=O` was run?
A: The cell viability was 102 ± 3.1%.

Q: `COc1ccccc1OCC(O)CN1CCN(CC(=O)Nc2c(C)cccc2C)CC1` (centres undefined) [Ranolazine dihydrochloride] was tested. Which cell viability did it give?
A: Its cell viability is 102.8 ± 0.94%.

Q: For `Nc1nc(N)nc(-c2cc(Cl)ccc2Cl)n1`, which cell viability is on record?
A: Its cell viability is 95.63 ± 0.69%.

Q: How did the cell viability turn out when `CS(=O)(=O)c1ccc(C2=C(c3ccccc3)C(=O)OC2)cc1` was run?
A: Its cell viability is 107.7 ± 0.87%.

Q: `CN1CCC(=C2c3ccccc3C=Cc3ccccc32)CC1` [Cyproheptadine] was tested. Which cell viability did it give?
A: Its cell viability is 103.33 ± 0.068%.

Q: `CC1(C)S[C@@H]2[C@H](/N=C/N3CCCCCC3)C(=O)N2[C@H]1C(=O)O` was tested. Which cell viability did it give?
A: The cell viability was 104 ± 2.1%.

Q: For `C=CC1=C(C(=O)O)N2C(=O)[C@@H](NC(=O)/C(=N\OCC(=O)O)c3csc(N)n3)[C@H]2SC1`, which cell viability is on record?
A: The cell viability was 103.9 ± 0.8%.

Q: How did the cell viability turn out when `Nc1nc(Cl)nc2c1ncn2[C@H]1C[C@H](O)[C@@H](CO)O1` was run?
A: The cell viability was 35.4 ± 1.4%.

Q: With `CCN(CC)C(=O)C1(c2ccccc2)CC1CN` (centres undefined) [Milnacipran] as the compound, how does the cell viability read?
A: The cell viability was 102 ± 1.5%.

Q: For `CN1CCN(c2c(F)cc3c(=O)c(C(=O)O)cn4c3c2SCC4)CC1`, which cell viability is on record?
A: The cell viability was 99.9 ± 1.7%.

Q: With `NC(=O)OCC(COC(N)=O)c1ccccc1` [Felbamate] as the compound, how does the cell viability read?
A: Its cell viability is 105.7 ± 1%.
